Data taken from PubChem BioAssay (NCI).
Where “and” joins values, the source holds several entries; their conditions need not be identical. Equal entries are not always repeated. Compounds without any hit were thinned out: in the full panel of roughly 79,000, 15% have a hit. More than one record can exist for a structure, and the calls need not agree. Calls of active or inactive are those of the source. No stated cut-off is given here; in the data, active means growth inhibition above about 70%; inactive means the rest.

Assays:
[1] = NCI Yeast Anticancer Drug Screen. Data for the rad50 strain (AID 155);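 further: 0% = growth of vehicle-only cultures of the same strain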; conditions: S. cerevisiae rad50 strain growth inhibition, stronger effect = higher value
Procedure, shortened: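 Cells are treated with compound, grown, and their growth is then scored against vehicle-only cultures of the same repair-deficient yeast strain.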

[2] = NCI Yeast Anticancer Drug Screen. Data for the mec2-1 strain (AID 157); conditions: S. cerevisiae mec2-1 strain, stronger effect = higher value
Procedure, shortened: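 Vehicle-treated cultures served as reference for growth inhibition of compound-exposed mec2-1 yeast.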

[3] = NCI Yeast Anticancer Drug Screen. Data for the sgs1 mgt1 strain (AID 161);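 further: 0% = growth of cultures given vehicle only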; conditions: S. cerevisiae sgs1 mgt1 strain, stronger effect = higher value
Procedure, shortened: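 Mutant yeast exposed to compound; growth scored against vehicle-only wells.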

[4] = NCI Yeast Anticancer Drug Screen. Data for the cln2 rad14 strain (AID 165);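 further: 0% = growth equal to vehicle treated cultures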; conditions: S. cerevisiae cln2 rad14 strain, stronger effect = higher value
Procedure, shortened: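 Each compound was tested on cln2 rad14 yeast. Inhibition of growth was calculated against vehicle-exposed controls.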

[5] = NCI Yeast Anticancer Drug Screen. Data for the bub3 strain (AID 167); conditions: S. cerevisiae bub3 mutant strain, stronger effect = higher value
Procedure, shortened: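 Part of a panel of yeast mutants defective in DNA damage repair or cell cycle regulation. Each strain is grown with compound, and inhibition is calculated relative to solvent-treated cultures.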

[6] = NCI Yeast Anticancer Drug Screen. Data for the mlh1 rad18 strain (AID 175); conditions: S. cerevisiae mlh1 rad18 strain growth inhibition, stronger effect = higher value
Procedure, shortened: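 Vehicle-treated cultures served as the reference for growth inhibition in a yeast strain carrying DNA damage repair alterations exposed to each compound.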

[7] = at 5.0 µM (retest, dose inferred, filed as 0.5)
[8] = at 50.0 µM (retest, dose inferred, filed as 5.0)

SMILES | growth inhibition [1, 7] | growth inhibition [1, 8] | growth inhibition ([1]; at 50.0 µM) | growth inhibition [2, 7] | growth inhibition [2, 8] | growth inhibition ([2]; at 50.0 µM) | growth inhibition [3, 7] | growth inhibition [3, 8] | growth inhibition ([3]; at 50.0 µM) | growth inhibition [4, 7] | growth inhibition [4, 8] | growth inhibition ([4]; at 50.0 µM) | growth inhibition [5, 7] | growth inhibition [5, 8] | growth inhibition ([5]; at 50.0 µM) | growth inhibition [6, 7] | growth inhibition [6, 8] | growth inhibition ([6]; at 50.0 µM)
Oc1c(-c2ccccc2)cc(-[n+]2c(-c3ccccc3)cc(-c3ccccc3)cc2-c2ccccc2)cc1-c1ccccc1 | 97% (active) | 99% (active) | 91.7% (active) | 98% (active) | 99% (active) | 92.7% (active) | 98% (active) | 99% (active) | 89.6% (active) | 98% (active) | 98% (active) | 89.8% (active) | 99% (active) | 99% (active) | 89.8% (active) | 98% (active) | 99% (active) | 91.5% (active)
ClCc1nc2ccccc2[nH]1 | 10% (inactive) | 88% (active) | 88.7% (active) | 4% (inactive) | 45% (inactive) | 20.5% (inactive) | 18% (inactive) | 83% (active) | 83.5% (active) | -1% (inactive) | 77% (active) | 60% (inactive) | -9% (inactive) | 1% (inactive) | -31.9% (inactive) | 14% (inactive) | 82% (active) | 74.7% (active)
Cc1ccc(C#CCN2CCCCC2)cn1 | -142% (inactive) | -82% (inactive) | 4.45% (inactive) | -77% (inactive) | -47% (inactive) | 11.1% (inactive) | -64% (inactive) | -22% (inactive) | 22.8% (inactive) | -60% (inactive) | -46% (inactive) | 69.2% (inactive) | -66% (inactive) | -54% (inactive) | -0.5% (inactive) | -138% (inactive) | -87% (inactive) | 11.7% (inactive)
C[C@]12CC/C(=N\OC(=O)Nc3ccccc3)C=C1CC[C@@H]1C2CC[C@@]2(C)C1CC[C@@H]2OC(=O)Nc1ccccc1 (some centres undefined) | -7% (inactive) | 71% (active) | 47.2% (inactive) | -2% (inactive) | 71% (active) | 95% (active) | 1% (inactive) | 86% (active) | 4% (inactive) | -5% (inactive) | 47% (inactive) | 31.9% (inactive) | -8% (inactive) | 65% (inactive) | 93.1% (active) | -4% (inactive) | 87% (active) | 89% (active)
ClC1=C(Cl)C2(Cl)C3CC4OC4C=CC3C1(Cl)C2(Cl)Cl (centres undefined) | 7% (inactive) and 4% (inactive) | 93% (active) and 96% (active) | 96.3% (active) and 39.2% (inactive) | 12% (inactive) and 5% (inactive) | 97% (active) and 98% (active) | 97.3% (active) and 39% (inactive) | 10% (inactive) and 3% (inactive) | 96% (active) and 98% (active) | 96.8% (active) and 73.6% (active) | 0% (inactive) | 96% (active) | 95.3% (active) and 47.4% (inactive) | 2% (inactive) and 5% (inactive) | 96% (active) and 97% (active) | 97.1% (active) and 26.6% (inactive) | 8% (inactive) and 2% (inactive) | 96% (active) | 95.3% (active) and 60.9% (inactive)
S=P(Nc1ccccc1)(Oc1ccccc1)c1ccccc1 (centres undefined) | -1% (inactive) | 90% (active) | 93.8% (active) | 5% (inactive) | 91% (active) | 94.5% (active) | 3% (inactive) | 90% (active) | 93.3% (active) | -1% (inactive) | 87% (active) | 91% (active) | 1% (inactive) | 88% (active) | 92.4% (active) | 6% (inactive) | 88% (active) | 92.7% (active)
CCCCCCCCCCCCCC(=O)O | -7% (inactive) | 18% (inactive) | 4.15% (inactive) and 34.9% (inactive) | 11% (inactive) | 63% (inactive) | 7.2% (inactive) and -10.9% (inactive) | 11% (inactive) | 88% (active) | 15.4% (inactive) and 27.3% (inactive) | 1% (inactive) | 20% (inactive) | 66.5% (inactive) and 24.1% (inactive) | -7% (inactive) | 29% (inactive) | 57.7% (inactive) and 11.7% (inactive) | 5% (inactive) | 87% (active) | -6.2% (inactive) and 13.4% (inactive)
C=C(C)C1(CCCC)C(=O)NC(=S)NC1=O | 0% (inactive) | 60% (inactive) | 29.9% (inactive) | -18% (inactive) | 49% (inactive) | 11.8% (inactive) | -14% (inactive) | 61% (inactive) | 34.8% (inactive) | -18% (inactive) | 51% (inactive) | -28.1% (inactive) | -7% (inactive) | 45% (inactive) | 39% (inactive) | -2% (inactive) | 85% (active) | 40% (inactive)
